Drawing on PubChem BioAssay, this text covers composite z-score and z-score for 6 compounds.

Calls of active or inactive are those of the source.

Assay [1] deals with Plasmodium falciparum Sir2 (PF13_0152, Sir2A). In words: pfSir2 binders on small-molecule microarrays, primary screen, biochemical, small-molecule microarray, 635 nm fluorescence (AID 1098).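 Also: score merges spot fluorescence intensity with its signal-to-noise ratio.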 The following applies: small-molecule microarray binding, fluorescence 635 nm; higher = more signal.
Assay [2] can be described thus: small-molecule microarray binders of probe aDKK1, primary screen, biochemical, biotinylated probe, 635/667 nm fluorescence (AID 1099).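 Also: score merges 667nm spot fluorescence with signal to noise across triplicate slides.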 The conditions noted are these: higher = more signal.
Assay [3] in a line: small-molecule microarray binders of probe aCHRDL2, primary screen, biochemical, biotinylated probe, 635/667 nm fluorescence (AID 1100). The conditions noted are these: higher = more signal.
The nature of assay [4]: splicing luciferase reporter signal modulators, primary screen, spliceosome inhibition project, cell-based, HEK293, splice +/- reporter (AID 1101).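 Also: HEK293 cells carrying a splicing-competent luciferase reporter gene; test concentration not given here.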 The conditions noted are these: luminescence, 24 h, higher = more signal, called active from +8 up or from −8 down.
Assay [5] deals with Fibroblast growth factor 10 (Homo sapiens) (UniProt O15520). Nature of the assay: FGF10 binders on small-molecule microarrays, primary screen, biochemical, small-molecule microarray, 635 nm fluorescence (AID 1102). The following applies: FGF10 binding, fluorescence 635 nm, higher = more signal.
Sequence of Fibroblast growth factor 10 (Homo sapiens) (O15520 whole entry, looked up): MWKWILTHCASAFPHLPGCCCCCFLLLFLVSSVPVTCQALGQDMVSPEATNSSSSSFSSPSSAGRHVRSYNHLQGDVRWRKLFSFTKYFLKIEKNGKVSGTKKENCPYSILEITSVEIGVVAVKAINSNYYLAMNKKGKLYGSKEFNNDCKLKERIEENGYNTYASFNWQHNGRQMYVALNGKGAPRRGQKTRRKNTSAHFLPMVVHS
The test system of assay [6] is glycogen synthase kinase-3 (GSK3A per assay name; protocol says GSK3B). In words: GSK3 binders on small-molecule microarrays, primary screen, biochemical, small-molecule microarray, 635 nm fluorescence, GSK3A (AID 1103). Also: the record names both GSK3A and GSK3B. The following applies: small-molecule microarray binding, fluorescence 635 nm; higher = more signal.
In assay [7] the target is Epidermal growth factor receptor (Homo sapiens) (UniProt P00533). In words: EGFR binders on small-molecule microarrays, primary screen, biochemical, small-molecule microarray, 635 nm fluorescence (AID 1104).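 Also: score merges 667 nm emission intensity with spot signal to noise over triplicate slides.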 The conditions noted are these: EGFR binding, higher = more signal.
Sequence of Epidermal growth factor receptor (Homo sapiens) (P00533 whole entry, looked up): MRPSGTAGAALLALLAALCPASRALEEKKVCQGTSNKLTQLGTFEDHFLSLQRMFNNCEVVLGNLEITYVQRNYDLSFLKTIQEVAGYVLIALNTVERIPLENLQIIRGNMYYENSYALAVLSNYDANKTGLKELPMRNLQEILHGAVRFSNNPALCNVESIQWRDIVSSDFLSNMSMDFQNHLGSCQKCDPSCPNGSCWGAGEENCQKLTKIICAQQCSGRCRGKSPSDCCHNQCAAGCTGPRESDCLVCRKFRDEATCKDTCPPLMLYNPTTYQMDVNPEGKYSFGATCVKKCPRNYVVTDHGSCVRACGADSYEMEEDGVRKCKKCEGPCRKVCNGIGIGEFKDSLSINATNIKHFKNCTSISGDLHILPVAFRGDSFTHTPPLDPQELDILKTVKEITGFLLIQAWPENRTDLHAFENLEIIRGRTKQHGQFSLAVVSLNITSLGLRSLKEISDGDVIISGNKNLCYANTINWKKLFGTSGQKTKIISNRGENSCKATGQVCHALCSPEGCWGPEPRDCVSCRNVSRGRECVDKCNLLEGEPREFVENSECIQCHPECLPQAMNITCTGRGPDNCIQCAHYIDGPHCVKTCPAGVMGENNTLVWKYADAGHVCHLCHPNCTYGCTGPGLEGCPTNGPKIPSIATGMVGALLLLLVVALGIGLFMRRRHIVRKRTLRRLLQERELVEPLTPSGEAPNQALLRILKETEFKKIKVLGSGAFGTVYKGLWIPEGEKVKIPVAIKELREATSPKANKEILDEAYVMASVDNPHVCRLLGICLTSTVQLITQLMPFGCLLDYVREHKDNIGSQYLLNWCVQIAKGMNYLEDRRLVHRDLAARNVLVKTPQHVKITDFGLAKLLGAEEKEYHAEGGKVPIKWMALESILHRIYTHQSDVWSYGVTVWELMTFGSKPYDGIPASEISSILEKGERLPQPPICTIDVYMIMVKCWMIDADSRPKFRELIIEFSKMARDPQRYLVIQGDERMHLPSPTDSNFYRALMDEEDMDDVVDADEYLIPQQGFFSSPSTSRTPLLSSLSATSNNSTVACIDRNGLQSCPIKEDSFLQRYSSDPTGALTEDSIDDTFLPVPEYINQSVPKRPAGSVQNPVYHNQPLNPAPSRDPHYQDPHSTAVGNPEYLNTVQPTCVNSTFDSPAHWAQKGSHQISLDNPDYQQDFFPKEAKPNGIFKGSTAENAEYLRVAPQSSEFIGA
Assay [8] addresses Follistatin-related protein 3 (Homo sapiens) (UniProt O95633). In words: FSTL3 binders on small-molecule microarrays, primary screen, biochemical, small-molecule microarray, 635 nm fluorescence (AID 1105).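 Also: score merges emission near 667 nm and signal to noise per printed spot across three slides.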 The following applies: FSTL3 binding, higher = more signal.
Assay [9] concerns the target Dickkopf-related protein 1 (Homo sapiens) (UniProt O94907). In words: DKK1 binders on small-molecule microarrays, primary screen, biochemical, small-molecule microarray, 635 nm fluorescence scan (AID 1106).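 Also: score merges emission near 667 nm with signal to noise over three replicate slides.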 The following applies: DKK1 binding, higher = more signal.
Assay [10] relates to Inhibin beta A chain (activin A). Nature of the assay: INHBA (activin A) binders on microarrays, primary screen, biochemical, small-molecule microarray, 635 nm fluorescence scan (AID 1107).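 Also: mouse activin A protein probed at 4.33 µg/mL on printed slides; score merges bound-protein fluorescence near 667 nm with spot signal-to-noise.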 The conditions noted are these: small-molecule microarray binding, higher = more signal.
Assay [11] deals with Human papillomavirus type 1a protein E7 (residues 44-93). In words: HPV1a E7 fragment binders on microarrays, primary screen, biochemical, small-molecule microarray, residues 44-93, 635 nm fluorescence (AID 1108).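 Also: E7 fragment applied at 1 µg/mL in TBST for 1 h at 4 C; score combines spot fluorescence with its signal to noise ratio.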 The following applies: small-molecule microarray binding, fluorescence 635 nm; higher = more signal.
Assay [12] is described as follows: modulators of HCV replicon luciferase signal, primary screen, HCV replication inhibitor project, Huh7 cells, luciferase reporter (AID 1109).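 Also: huh7 hepatoma cells harbouring a luciferase neomycin HCV replicon reporter; luciferase luminescence as measure of HCV replicon replication; test concentration not given here.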 The conditions noted are these: 48 h, higher = more signal. For orientation: A replicon is a self-replicating genome or part of one, used to study replication in cells.
Assay [13] has as its target Left-right determination factor 2 (Homo sapiens) (UniProt O00292). In words: LEFTY2 binders on small-molecule microarrays, primary screen, biochemical, small-molecule microarray, 635 nm fluorescence scan (AID 1110). The conditions noted are these: LEFTY2 binding, higher = more signal.
The target of assay [14] is Calmodulin-1 (Homo sapiens) (UniProt P0DP23). Nature of the assay: CALM1 binders on microarrays, EGTA buffer, profiling panel, biochemical, small-molecule microarray, Cy5-labelled CALM1 (AID 1111).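 Also: labelled calmodulin applied in Tris saline Tween buffer holding calcium plus EGTA and DTT.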 The conditions noted are these: Cy5-CALM1 binding fluorescence, higher = more signal.
For assay [15] the target is unchanged. In words: calcium-bound CALM1 binders on microarrays, profiling panel, artefact control for SMM control-protein annotation, biochemical, small-molecule microarray, Cy5-labelled CALM1, plus calcium (AID 1112).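 Also: score merges spot fluorescence with signal to noise from triplicate slides.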 The following applies: Cy5-CALM1 binding fluorescence, higher = more signal.
Assay [16] in a line: small-molecule microarray binders of probe aWnt5a, primary screen, biochemical, biotinylated probe, 635/667 nm fluorescence (AID 1113).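 Also: score merges 667 nm fluorescence intensity with signal-to-noise per printed feature.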 The conditions noted are these: higher = more signal.
The nature of assay [17]: small-molecule microarray binders of probe aShh, primary screen, biochemical, biotinylated probe, 635/667 nm fluorescence (AID 1114).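 Also: probe is biotin-labelled aShh protein from a stem cell growth factor screen; measures binding of labelled protein to compounds printed on the slide; score merges feature fluorescence at 667 nm with signal-to-noise.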 The following applies: higher = more signal.
Assay [18] in a line: small-molecule microarray binders of probe aNog, primary screen, biochemical, biotinylated probe, 635/667 nm fluorescence (AID 1115).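 Also: probe is biotinylated aNog protein used at 0.15 µg/mL for 1 h at 4 C; z-score combines 667 nm fluorescence of each spot with its signal to noise.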 The following applies: higher = more signal.
Assay [19] addresses Torsin-1A-interacting protein 1 (Homo sapiens) (UniProt Q5JTV8). In words: LAP1 binders from COS7 cell lysate, primary screen, small-molecule microarray, 635/667 nm fluorescence (AID 1116). The following applies: COS7-hLAP1 lysate binding, 635 nm fluorescence, higher = more signal.
Assay [20] deals with Alpha-bungarotoxin (Bungarus multicinctus) (UniProt P60615). Nature of the assay: alpha-bungarotoxin binders on microarray, profiling panel, artefact control for SMM control protein annotation, biochemical, small-molecule microarray, Alexa647 label, 635/667 nm fluorescence (AID 1117). The conditions noted are these: alpha-BTX-A647 binding fluorescence, higher = more signal.
Sequence of Alpha-bungarotoxin (Bungarus multicinctus) (P60615 whole entry, looked up): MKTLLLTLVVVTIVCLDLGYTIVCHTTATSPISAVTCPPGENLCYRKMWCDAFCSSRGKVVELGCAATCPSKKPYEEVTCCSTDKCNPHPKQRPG

Sequence of Torsin-1A-interacting protein 1 (Homo sapiens) (Q5JTV8 whole entry, looked up): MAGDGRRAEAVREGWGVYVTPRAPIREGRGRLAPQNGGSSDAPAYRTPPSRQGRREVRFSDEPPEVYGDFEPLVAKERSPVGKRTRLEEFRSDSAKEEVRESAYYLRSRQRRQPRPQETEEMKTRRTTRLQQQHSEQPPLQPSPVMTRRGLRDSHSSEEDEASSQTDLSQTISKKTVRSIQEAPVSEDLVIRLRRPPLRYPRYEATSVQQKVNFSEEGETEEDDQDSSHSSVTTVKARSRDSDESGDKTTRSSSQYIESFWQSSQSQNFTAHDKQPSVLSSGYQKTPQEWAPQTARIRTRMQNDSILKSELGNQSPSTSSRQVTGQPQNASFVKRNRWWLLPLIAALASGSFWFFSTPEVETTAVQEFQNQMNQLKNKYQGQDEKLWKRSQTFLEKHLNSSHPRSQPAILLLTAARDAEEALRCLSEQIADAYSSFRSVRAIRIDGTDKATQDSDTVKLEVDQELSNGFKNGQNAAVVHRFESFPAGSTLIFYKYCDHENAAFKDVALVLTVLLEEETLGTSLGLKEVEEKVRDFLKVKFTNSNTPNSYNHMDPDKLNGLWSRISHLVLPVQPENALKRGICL
Sequence of Left-right determination factor 2 (Homo sapiens) (O00292 whole entry, looked up): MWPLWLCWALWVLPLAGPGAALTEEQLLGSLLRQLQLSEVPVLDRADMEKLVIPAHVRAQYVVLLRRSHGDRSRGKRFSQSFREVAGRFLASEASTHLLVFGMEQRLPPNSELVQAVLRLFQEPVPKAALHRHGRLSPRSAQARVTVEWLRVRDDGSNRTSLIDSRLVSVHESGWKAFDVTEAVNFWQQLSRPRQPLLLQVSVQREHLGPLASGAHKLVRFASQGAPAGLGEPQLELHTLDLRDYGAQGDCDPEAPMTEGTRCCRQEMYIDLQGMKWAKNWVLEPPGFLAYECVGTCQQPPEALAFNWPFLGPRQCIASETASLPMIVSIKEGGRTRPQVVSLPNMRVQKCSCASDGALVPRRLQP
Sequence of Follistatin-related protein 3 (Homo sapiens) (O95633 whole entry, looked up): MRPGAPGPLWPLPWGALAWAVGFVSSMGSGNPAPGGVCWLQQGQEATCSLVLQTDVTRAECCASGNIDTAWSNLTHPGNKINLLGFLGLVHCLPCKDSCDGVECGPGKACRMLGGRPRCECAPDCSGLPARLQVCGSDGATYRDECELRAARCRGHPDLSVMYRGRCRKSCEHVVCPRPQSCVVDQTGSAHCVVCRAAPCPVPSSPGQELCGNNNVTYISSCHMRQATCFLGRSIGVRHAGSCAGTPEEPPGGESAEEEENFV
Sequence of Dickkopf-related protein 1 (Homo sapiens) (O94907 whole entry, looked up): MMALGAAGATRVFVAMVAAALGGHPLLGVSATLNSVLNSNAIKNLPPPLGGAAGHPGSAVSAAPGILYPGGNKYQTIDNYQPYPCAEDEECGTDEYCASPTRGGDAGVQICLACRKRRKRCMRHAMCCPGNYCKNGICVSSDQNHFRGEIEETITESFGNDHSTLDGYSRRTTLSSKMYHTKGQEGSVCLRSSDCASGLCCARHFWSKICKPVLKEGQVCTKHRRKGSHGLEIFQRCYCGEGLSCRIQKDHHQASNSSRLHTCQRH

Take `COc1cccc(C)c1NC(=O)O[C@H]1[C@H](OC(=O)Nc2ccc3c(c2)OCO3)[C@H](OC(=O)Nc2ccc3c(c2)OCO3)[C@@H](OC)O[C@@H]1CO`: the composite z-score in assay [1] was 1.28; in assay [2], -0.0573; in [3] it was 0.306; in [5], 1.39; in assay [6], 1.34; in assay [7], 0.169. For the same compound, the composite z-score in [8] was found to be 1.01; in assay [9] it was 0.487; in assay [10] it was 0.69; in assay [11], 1.47; in assay [13] it was 0.262; in assay [14] it was 1.6. Moreover, the composite z-score is -0.406 in assay [15]; 0.122 in assay [16]; 0.715 in assay [17]; 0.351 in assay [18]; 0.305 in [19]; 1.57 in assay [20]. Moreover, the z-score is -0.316 (inactive) in [4] and -0.466 in assay [12].
In the case of `CCCCC(=C=CC[C@H](O)c1cccc(OCCO)c1)C[C@H](O)c1cc(Cl)cc(Cl)c1O`, the composite z-score is 1.28 in assay [1]; -0.152 in assay [2]; -0.214 in [3]; 1.27 in [5]; 0.25 in assay [6]; -0.443 in [7]. Further, the composite z-score was 0.544 in assay [8]; 0.0244 in assay [9]; 0.295 in assay [10]; 1.39 in [11]; -0.0526 in assay [13]; 0.154 in assay [14]. The composite z-score in assay [15] was -0.484; in [16] it was -0.096; in assay [17] it was -0.0626; in assay [18], 0.422; in assay [19] it was 0.839; in [20], 0.645. Besides, the z-score in assay [4] was -0.109 (inactive); in assay [12] it was -1.59.
With `C[C@@]1([C@@H](NS(=O)(=O)c2cccc3cccnc23)c2ccc(-c3ccccc3)cc2)C[C@H]1C1CCCCC1`, the composite z-score in assay [1] is 0.15; in assay [2], 0.778; in assay [3] it was 1.19; in [5], -0.0983; in [6], -0.472; in assay [7], 0.0823. Also, the composite z-score in assay [8] is 0.49; in assay [9], -0.473; in assay [10], 0.638; in assay [11] it was 0.917; in assay [13], -0.504; in assay [14] it was 1.02. In addition, the composite z-score in assay [15] stood at 1.38; in assay [16], 0.122; in assay [17] it was 1.05; in assay [18] it was 2; in assay [19], 0.562; in [20] it was 0.33. Moreover, the results for the z-score in assay [4] and in assay [12] were -1.19 (inactive) and -0.479, respectively.
On to `COCCOC(=O)N1C(=O)[C@@]2(c3cc(C#CC4=CCCCC4)ccc31)[C@H](C(=O)N1CCCCCCC1)[C@H]1C(=O)O[C@H](c3ccccc3)[C@H](c3ccccc3)N1[C@@H]2c1ccccc1OCCO`, for which the composite z-score was 1.33 in assay [1]; 0.854 in assay [2]; 1.14 in assay [3]; 0.536 in assay [5]; 1.3 in [6]; 0.846 in assay [7]. Moreover, the composite z-score in assay [8] was found to be 1.44; in [9], 0.865; in assay [10], 1.75; in [11], 1.37; in assay [13] it was 0.327; in assay [14] it was 1.78. Also, the composite z-score in assay [15] was 0.759; in assay [16], 0.16; in assay [17] it was 0.926; in [18], 1.2; in [19] it was 1.94; in [20], 1. Also, the z-score in [4] is -1.09 (inactive); in [12] it was -0.794.
Consider `C=C1C(=O)C=C2CN(C(=O)c3ccccc3)[C@@](Cc3ccc(F)cc3)(C(=O)OC)[C@@H]12`, for which the composite z-score in [1] was 0.641; in assay [2] it was 1.16; in assay [3], 1.21; in assay [5] it was 0.941; in assay [6] it was 1.2; in assay [7], -0.0735. Besides, the composite z-score in assay [8] is 1.06; in assay [9], -0.519; in assay [10], 1.05; in assay [11] it was 1.39; in [13], -0.406; in assay [14] it was 2.19. The composite z-score was 1.08 in assay [15]; 0.177 in assay [16]; -0.0626 in assay [17]; 1.99 in [18]; 0.952 in assay [19]; 1.85 in assay [20]. Further, the z-score in assay [4] is -0.756 (inactive); in assay [12], -3.68.
On to `O=C(NCCN1CCOCC1)[C@@H]1c2ccccc2C(=O)N(CC23CC4CC(CC(C4)C2)C3)[C@H]1c1ccc(CO)cc1`, for which the composite z-score in assay [1] is 1.13; in assay [2], 0.253; in assay [3], 0.789; in [5], 1.33; in assay [6], 1.32; in assay [7], 0.634. The composite z-score was determined as 1.21 in [8]; 0.0037 in [9]; 0.471 in assay [10]; 1.45 in assay [11]; 0.662 in assay [13]; 1.7 in assay [14]. Besides, the composite z-score was -0.236 in assay [15]; -0.0519 in [16]; -0.0362 in [17]; -0.112 in assay [18]; 0.405 in assay [19]; 1.43 in assay [20]. The z-score in assay [4] was 0.507 (inactive); in [12], -2.21.
